# Source: PubChem BioAssay
# HSF1 inhib: HSF1 inhibition. 300,000 tested, 0.77% active. activity change, negative = inhibition, % at 7.5 µM (by protocol). NIH3T3-HGL HSE-luciferase, MG132-induced, luminescence 8 h; stronger effect = lower value. AID 2098;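 active = more than half of replicate wells show activity change below -50%, luminescence cut by over half; inconclusive = some wells, but at most half, below -50%; inactive = no replicate well below -50%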;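 note: luciferase reports HSF-1 transcriptional activity via heat shock element; 0% = median of DMSO wells and -100% = zero luminescence signal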
# HSF1 activator: increases HSF-1 driven luciferase reporter signal; activation, % at 9 µM; 300,000 tested, 1.7% active; NIH3T3-HGL HSF-1 luciferase reporter, MG132, 8 h; 100% = twice DMSO control signal; AID 504408;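 active = mean replicate activation of at least 50% with a set share of replicates each reaching 50%; inconclusive = only one of those two conditions met; inactive = mean below 50% and too few replicates reaching it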;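 note: 0% = median of the neutral control wells and 100% = twice that signal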
# MITF TRPM1 HTS: activators of MITF-driven TRPM1 promoter activity in SK-MEL-5 cells | 300,000 tested, 0.75% active | SK-MEL-5 TRPM1-promoter luciferase, 24 h; % of positive control, neutral wells = 0 | activation, % at 12.5 µM;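 active = mean activation of at least 80% with every replicate also reaching 80%; inconclusive = mean reaches 80% but some replicate falls short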;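 note: 0% = neutral control wells and 100% = parthenolide positive control wells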
# esBAF inh: inhibitors of esBAF chromatin remodeling in mouse ES cells. Bmi1-luciferase knock-in reporter, 24 h; 100% = twice the neutral-well signal. reporter increase, % at 12.5 µM. 350,000 tested, 2% active; in the data active = activation above about 40%; inconclusive = no clear call, values can overlap the other calls;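 note: 0% = median of the plate's neutral control wells and 100% = double that signal; a rise in the Bmi1 reporter signal indicates esBAF inhibition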
# Wnt bcat act: Wnt/beta-catenin pathway activation; Wnt/beta-catenin reporter cell assay, activator, plate reader; activation, % at 9.35 µM; 300,000 tested, 1.2% active; in the data active = activation above about 30%, passing the limit was not always enough; inconclusive = no clear call, values can overlap the other calls;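 note: 0% = neutral control wells and 100% = positive control wells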
# Numbers without * were called inactive; ? = inconclusive; nt = not tested or not shown. Only some compounds are listed: those with a hit (about 3.9% of all), similar ones and a draw of the others.
SMILES,HSF1 inhib,HSF1 activator,MITF TRPM1 HTS,esBAF inh,Wnt bcat act
Cc1ccc(C(=O)N2CCc3ccccc32)cc1,23.4,66.4*,30.4,51.0*,11.9
CC(=O)NC12CC3CC(C1)CC(C(=O)OCC(=O)NC(=O)c1cccn1C)(C3)C2,4.7,10.3,7.3,1.9,0.8
O=Nc1c(-c2ccccc2)[nH]n(-c2ccccc2)c1=O,65.5,97.6*,1.1,-7.6,-1.0
CCN(CC(=O)Nc1c(F)cccc1F)C(=O)Cc1n[nH]c(=O)c2ccccc12,-71.5*,-78.0,11.7,-6.7,-1.4
COc1ccc(Br)cc1CN1CCN(Cc2c[nH]c3ccccc23)CC1,9.7,55.0*,-7.2,15.5,0.9
O=C(CSCC(=O)Nc1nc(-c2ccc3c(c2)OCO3)cs1)Nc1nccs1,15.6,33.4,11.7,44.5*,23.6
O=C(CSc1nnc(-c2ccccc2F)o1)NC1CC1,nt,nt,25.2,19.9,11.4
O=S(=O)(Cc1ccccc1)N1CCN(c2ccccc2)CC1,-10.8,0.5,4.5,1.3,3.1
O=C(N/N=C/c1cccc(Oc2ccccc2)c1)c1ccccc1F,2.6,-0.4,25.6,6.8,7.0
Cc1cccc(NC(=O)c2ccc3c(=O)n4c(nc3c2)CCCCC4)n1,2.6,-0.1,2.8,-37.0,35.3*
c1ccc(-c2nnc(-c3ccccn3)c(-c3ccccn3)n2)nc1,3.9,-16.9,nt,nt,2.4
C(=NOCCc1ccccc1)c1ccncc1,nt,nt,90.7*,48.7*,0.0
C=CCn1c2ccccc2c(=O)c2cc(C#Cc3ccccn3)ccc21,nt,nt,123.9*,70.2*,26.4
Cc1ccc(Cn2ccc(NC(=O)c3nn(C)cc3[N+](=O)[O-])n2)cc1,55.6,75.8*,-19.3,31.2,-3.2
CCOC(=O)c1sc(NC(=O)COc2ccc3c(c2)OCO3)nc1C,-0.3,-0.5,nt,-9.8,1.1
C/C(CC(=O)Nc1ccccc1C(F)(F)F)=N\NC(=O)c1cnccn1,-84.3*,-88.0,6.0,9.3,-1.8
C[C@@H]1CN([C@@H](C)CO)C(=O)c2cc(NC(=O)Nc3cccc4ccccc34)ccc2O[C@@H](C)CCCCO[C@H]1CN(C)C,nt,nt,nt,-2.9,nt
C[C@@H]1CN([C@@H](C)CO)S(=O)(=O)c2ccc(-c3cccnc3)cc2O[C@@H]1CN(C)C(=O)CN(C)C,nt,nt,nt,-8.8,nt
O=C(CSc1ccc(-c2ccc3c(c2)OCO3)nn1)Nc1nccs1,14.2,10.3,-4.1,15.3,0.3
Cn1cc(S(=O)(=O)CC(=O)Nc2ccc3c(c2)OCO3)c2ccccc21,-0.3,13.9,-11.3,-0.3,nt
Cc1ccc(S(=O)(=O)N[C@H]2CC[C@H](CCn3cc(C4(O)CCCC4)nn3)O[C@@H]2CO)cc1,nt,nt,nt,4.7,nt
O=C(N/N=C/C(Br)=C/c1ccccc1)c1cccs1,107.8,130.3*,62.7,nt,?
O=C(NCc1cccs1)c1ccncc1,-7.2,3.0,nt,-1.4,0.3
O=C(CN1CCN(c2ccccc2)CC1)NCc1ccc(F)cc1,-55.8*,-61.9,-4.3,0.1,0.1
CC(NC(=O)c1cc(COc2cccc(C(F)(F)F)c2)on1)c1nccs1 (stereo unspecified),-1.1,27.3,65.9,60.8*,13.2
SMILES,HSF1 inhib,HSF1 activator,MITF TRPM1 HTS,esBAF inh,Wnt bcat act
O=C(CC(=O)c1ccccc1)Nc1ccc2c(c1)OCCO2,27.9,53.9*,75.4,37.4,nt
CC(O)CNCc1ccccc1C(F)(F)F (stereo unspecified),-1.3,-5.0,-1.3,-1.9,40.8*
CCOc1ccc(-c2nnc(SCC(=O)N3CCN(c4ccccc4)CC3)o2)cc1,-2.2,5.2,-2.5,-4.5,-2.9
CC(=O)O[C@]1(C(C)=O)CC[C@H]2[C@@H]3C=CC4=CC(=O)C=C[C@]4(C)[C@H]3CC[C@@]21C,56.3,109.4*,11.3,-12.0,1.6
Cc1c(C(=O)Nc2nccs2)oc2ccc(F)cc12,nt,nt,33.7,-12.4,38.0*
CCC(NC(=O)c1cc(COc2ccc(OC)cc2Cl)on1)c1ccncc1 (stereo unspecified),-7.8,22.1,49.8,46.9*,18.9
CN(C)C(=O)C[C@H]1CC[C@H]2[C@H](COc3ccc(NC(=O)c4ccc(F)c(F)c4)cc3C(=O)N2C)O1,nt,nt,nt,-0.3,nt
COc1ccc(NC(=O)c2cc(Cl)ccc2Cl)c([N+](=O)[O-])c1,11.7,-9.5,6.6,7.5,-3.8
O=C(CCCCCN1C(=O)c2ccccc2C1=O)Nc1ccc2c(c1)OCCO2,-2.2,-18.9,1.8,-13.3,-0.5
O=C(C[C@@H]1C[C@@H]2c3cc(NC(=O)Nc4ccccc4F)ccc3O[C@@H]2[C@@H](CO)O1)NCC1CC1,nt,nt,nt,5.8,nt
CCC(NC(=O)c1cc(COc2ccc(Cl)cc2OC)on1)c1ccncc1 (stereo unspecified),22.9,22.6,78.4,67.7*,22.2
